Data reported in article PMC7819943, “Rice protein-binding microarrays: a tool to detect cis-acting elements near promoter regions in rice”.
Whole data set: some 35,000 sequences, median “fluorescence intensity (a.u.)” near 10,000, cut for the highest 2% near 52,000. Many of the other results were omitted from the sample, so the highest values are more common in it than they were.

target: T1, OsWOX13 (Oryza sativa, UniProt Q5QMM3 1-267); test: protein-binding microarray (RPBM); PBS, 2% BSA, 51.3 ng/ul salmon testes DNA, 50 uM zinc acetate, 200 nM TF, 25 C, 1 h; high values mean tight binding; details: protein: recombinant; tags: N-terminal polyhistidine and DsRed monomer fusion (pET32a); label: CyDye5-dUTP incorporated in the synthesized complementary strand; 3' TTTTT single-stranded linker to array surface; dsDNA, one strand shown
T1 sequence: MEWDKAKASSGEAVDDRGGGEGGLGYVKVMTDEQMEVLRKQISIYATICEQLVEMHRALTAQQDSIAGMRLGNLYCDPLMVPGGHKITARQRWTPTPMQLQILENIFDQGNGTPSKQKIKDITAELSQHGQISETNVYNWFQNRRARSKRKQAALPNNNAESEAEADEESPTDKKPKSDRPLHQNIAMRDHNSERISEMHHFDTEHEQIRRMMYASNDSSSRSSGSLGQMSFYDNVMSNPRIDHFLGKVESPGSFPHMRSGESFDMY
Procedure, shortened: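 Transcription factors were made in E. coli BL21-CodonPlus as N-terminal fusions to a polyhistidine tag and DsRed, then purified on Ni–NTA. After primer extension with Cy5-dUTP and blocking with 2% BSA, a custom Agilent array was exposed for 1 h at 25 °C to 200 nM protein in PBS, 2% BSA, salmon testes DNA and 50 µM zinc acetate. Washed arrays were scanned on an Axon 4000B, and the binding signal is per-feature fluorescence intensity in arbitrary units.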

Sequence | binding signal
GTCATAAATTGATCCATACATATCATAGTAAAGCGTGGGTCGGAGTCACCTAGTGCAG | 33400 fluorescence intensity (a.u.)
CCTAAATTATTCTAAAATTAAAATGTTAATGGGGAAGTATCGGAGTCACCTAGTGCAG | 19900 fluorescence intensity (a.u.)
GGCAGTGACTAATTAACCTCACGGATGACAGGCGGCGAAACGGAGTCACCTAGTGCAG | 10300 fluorescence intensity (a.u.)
TTTTGATCACACCATGATTGATGCACAAATCCATATGAACCGGAGTCACCTAGTGCAG | 36800 fluorescence intensity (a.u.)
ACCAATCACAACCATTCTTCTTCACTTACTTTCTCTTTTCCGGAGTCACCTAGTGCAG | 6630 fluorescence intensity (a.u.)
AAAATTGACTAGAGTGCTCTCACAAAATAAACTAGAGAGACGGAGTCACCTAGTGCAG | 7000 fluorescence intensity (a.u.)
GGGAGAGAATGTGCTAATTAATTGCATGCATGCATGCACGCGGAGTCACCTAGTGCAG | 12000 fluorescence intensity (a.u.)
CTATAATTTGTAGATGATGTAGTATAATTATATTTAATCACGGAGTCACCTAGTGCAG | 37300 fluorescence intensity (a.u.)
TTCATTAATTGATTATTACTAGTAGGGATGGTTGGTTCAACGGAGTCACCTAGTGCAG | 30700 fluorescence intensity (a.u.)
AAAGTAGTTAATTACTGCTAATTACATGGATTAGTTGGGTCGGAGTCACCTAGTGCAG | 33500 fluorescence intensity (a.u.)
GATGATGTGACTGAAAAGTTGTATGTGTATGACATATTGACGGAGTCACCTAGTGCAG | 11500 fluorescence intensity (a.u.)
CAAAACTGAGTACATTGGATTGGACCATCTAAAAGGAAATCGGAGTCACCTAGTGCAG | 4580 fluorescence intensity (a.u.)
AATGATCTGATGGATGTTCTCTCACGTTCAAATCAGAGGCCGGAGTCACCTAGTGCAG | 8430 fluorescence intensity (a.u.)
GCTAATTTGGGCACCATATTGGGCCTGATTTTGGTAAACACGGAGTCACCTAGTGCAG | 6980 fluorescence intensity (a.u.)
TTGATTTGATTGGGTTGGTTCCAAATTATATTCTGTGATTCGGAGTCACCTAGTGCAG | 57600 fluorescence intensity (a.u.)
CACTTAACTGAACACTTACTTCTCGGTGACAAGTGAAATGCGGAGTCACCTAGTGCAG | 10800 fluorescence intensity (a.u.)
CGAAATTAATTAGCGAAATTAATTAACGCTTTACACAAGGCGGAGTCACCTAGTGCAG | 64900 fluorescence intensity (a.u.)
GTTAATTTTGTGAAATATGTTTGCTGGTTAGTGAATTGTACGGAGTCACCTAGTGCAG | 12400 fluorescence intensity (a.u.)
TTGAATTTAAATTTAAACGTATAGTGCCTTCCCTTTTACGCGGAGTCACCTAGTGCAG | 22900 fluorescence intensity (a.u.)
GATGTGATTGGATTAATTTTCAAAAGTACTTTTATATGATCGGAGTCACCTAGTGCAG | 56300 fluorescence intensity (a.u.)
TAAAATAAATCAAATTAATACAAGTGAGATATCTTAGTAACGGAGTCACCTAGTGCAG | 6480 fluorescence intensity (a.u.)
GCGTCCATCTAATCTAATCTAACCACCCTGCACGAATCGCCGGAGTCACCTAGTGCAG | 8750 fluorescence intensity (a.u.)

Sequence | binding signal
CCGGGGATTGATTTGCCGAGTGTATTATTGATCGTATGATCGGAGTCACCTAGTGCAG | 53500 fluorescence intensity (a.u.)
TGCTGGATTGTATTGATGTGTGTGCTTACCTAGTATAAATCGGAGTCACCTAGTGCAG | 3580 fluorescence intensity (a.u.)
CAAACAAGCCAGCTCAATCAATCATCGAGCTAGCTGAGCTCGGAGTCACCTAGTGCAG | 8080 fluorescence intensity (a.u.)
TTATAATTAGAACTTTTATATGTGTGTTATGCACGACTTACGGAGTCACCTAGTGCAG | 4050 fluorescence intensity (a.u.)
AATCAAATTGCCACTTAAATCTATTGCCTCAAGTGAACAGCGGAGTCACCTAGTGCAG | 16100 fluorescence intensity (a.u.)
CACCAGTGATCTTATAATTGTAAATTTTGATCCAAGATTCCGGAGTCACCTAGTGCAG | 3800 fluorescence intensity (a.u.)
TTCGTGCCTTTTGTTTGATAATTTCTTCATGCTATCTTTTCGGAGTCACCTAGTGCAG | 3660 fluorescence intensity (a.u.)
ATGGACTAATTATGCTCAAAAGATTCGTCTCACGATTTACCGGAGTCACCTAGTGCAG | 16800 fluorescence intensity (a.u.)
TGAAAGAAGAGATGATTGGGAAACACCATTAATAGGGTGGCGGAGTCACCTAGTGCAG | 10500 fluorescence intensity (a.u.)
TAAATTTGATTCCATTTCCGTTGCCTGTTCATTTCGTCGACGGAGTCACCTAGTGCAG | 6090 fluorescence intensity (a.u.)
CATGATGATAGTGATAGCAACTCAAGCAATACTAACGCACCGGAGTCACCTAGTGCAG | 14700 fluorescence intensity (a.u.)
TTAAATGATAGAAATACAATTATTACGGAATAGAATGTAGCGGAGTCACCTAGTGCAG | 29100 fluorescence intensity (a.u.)
ACAGACATAAATACGATTGATTAAGTAGTAGCCTAGCTAACGGAGTCACCTAGTGCAG | 14600 fluorescence intensity (a.u.)
TTCTATGATTGATTGGTCGATAGGAAGACATATAACAGCGCGGAGTCACCTAGTGCAG | 65500 fluorescence intensity (a.u.)
TTCTGTCAATTAGGTGGGTGACATGTGGATCCCACGATATCGGAGTCACCTAGTGCAG | 13200 fluorescence intensity (a.u.)
ACTTAATTATTGTTATGATTCATTCATGCATAAAGCGGTGCGGAGTCACCTAGTGCAG | 55700 fluorescence intensity (a.u.)
ACATTAACAAACTCTATCTTAACATTTAGATGCAAGAGCCCGGAGTCACCTAGTGCAG | 3790 fluorescence intensity (a.u.)
CCGAAATTTGTCTCTTAATCATATACCGCACTTTCTGCCACGGAGTCACCTAGTGCAG | 16100 fluorescence intensity (a.u.)
AGGACATAATTTTAATGGGGAAATTGGTTCCATACCATCTCGGAGTCACCTAGTGCAG | 20500 fluorescence intensity (a.u.)
GAACAGGTAATTTAAAATTGATGGAGTTCATAGGATGTCACGGAGTCACCTAGTGCAG | 24200 fluorescence intensity (a.u.)
GGAAGAATTGATTGATTAAAGATATATATCGAATATCTGCCGGAGTCACCTAGTGCAG | 40400 fluorescence intensity (a.u.)
ATTAATTAACAATAATAAGTGATTAATAATTAATTAATCGCGGAGTCACCTAGTGCAG | 44200 fluorescence intensity (a.u.)

Sequence | binding signal
CGGTAGTGATTGATTCGGATGATTTCACCAGTAGGATTGGCGGAGTCACCTAGTGCAG | 65300 fluorescence intensity (a.u.)
CATTGATTGGATCGTACGCTTGTGTTGCATGACCAATGATCGGAGTCACCTAGTGCAG | 44200 fluorescence intensity (a.u.)
CCTAATTAATCCATAGCACATGTTTACTGTAGCGTCACATCGGAGTCACCTAGTGCAG | 12400 fluorescence intensity (a.u.)
CCTAATAATTAATTAATGATGCACGAGGGATTATCCAACTCGGAGTCACCTAGTGCAG | 53200 fluorescence intensity (a.u.)
GTGTAATTACACTACGATTGTACTGTAATTACATCTGTCACGGAGTCACCTAGTGCAG | 29900 fluorescence intensity (a.u.)
AAGCATCAATTCGTTGCCTGATTAGTACAACACTGTTGTGCGGAGTCACCTAGTGCAG | 5420 fluorescence intensity (a.u.)
AATGAATGACTGTCACAGTTCGATGATGTGACTATATATGCGGAGTCACCTAGTGCAG | 16600 fluorescence intensity (a.u.)
AGATAGATTAATATATGATAAATCACTAATATCAAATTTACGGAGTCACCTAGTGCAG | 5780 fluorescence intensity (a.u.)
GAGTTATGATTTGTTACAATAATTGTAACTTATTGTAAAGCGGAGTCACCTAGTGCAG | 27900 fluorescence intensity (a.u.)
TAACTAATTAGTTAACTAATCGTCAATGTCACTAGCTTCTCGGAGTCACCTAGTGCAG | 45100 fluorescence intensity (a.u.)
GGATTTGATTGGATAAGCCGCTCGTAAGGACACCGTGCCTCGGAGTCACCTAGTGCAG | 52300 fluorescence intensity (a.u.)
ATGTATTTGCTATTAAATTAATTATAGATGATTTAGAGCTCGGAGTCACCTAGTGCAG | 16300 fluorescence intensity (a.u.)
TCGAAAATTGGTTTTGTTAATATACTAGGACTGATTTCAGCGGAGTCACCTAGTGCAG | 6190 fluorescence intensity (a.u.)
AATTAATCATGCGTTAATGGACCGTTCCGTTTTCCGTGTTCGGAGTCACCTAGTGCAG | 20900 fluorescence intensity (a.u.)
AGTAATTGATTGGCCGGATGCTACCGGTAGTTACTGACTACGGAGTCACCTAGTGCAG | 60500 fluorescence intensity (a.u.)
CAAACGGGTAATTAACTGGGATTAATTTGCCATAAGCCGACGGAGTCACCTAGTGCAG | 53100 fluorescence intensity (a.u.)
CTTATATTTGCAAATATTGATGGTTGTTGACATATGAACTCGGAGTCACCTAGTGCAG | 3210 fluorescence intensity (a.u.)
TAAGTAATTAATTAATCAATCAATTAATCAATTATTATCCCGGAGTCACCTAGTGCAG | 52600 fluorescence intensity (a.u.)
AGTCGAGTCAACTTAATTAACTTAACTTCAACCGTCGCTACGGAGTCACCTAGTGCAG | 5940 fluorescence intensity (a.u.)
ATGATTTTCATCCGTTAGATTTGATGAATAAAGTATGAAGCGGAGTCACCTAGTGCAG | 11100 fluorescence intensity (a.u.)
AATATTATTTATATGTAATTACATAAGTAATATGTAATTTCGGAGTCACCTAGTGCAG | 9490 fluorescence intensity (a.u.)
